From PubChem
ADAM10 inh = human ADAM10 inhibitors, primary screen, biochemical, QFRET, HTS. Disintegrin and metalloproteinase domain-containing protein 10 (Homo sapiens), O14672. recombinant ADAM10, EDANS/DABCYL FRET peptide cleavage, 3 h. inhibition, % at 7 µM. 370,000 compounds, 0.62% hits. AID 720582, 2013;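 active = inhibition above a per-campaign cutoff equal to the mean of compounds falling between control-based bounds plus 3 SD, cut at about 20% in these data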
Ecoli rRNA inh = reduced GFP signal of wild-type E. coli, primary screen, bacterial rRNA inhibitor project, GFP/RFP fluorescence, OD600, single point. E. coli WT GFP vs humanized-ribosome RFP mutants, 24 h; active compounds read low; DMSO median 0, no signal -100. GFP signal change (wild-type ribosome), % (concentration not given with the values). 350,000 compounds, 1.6% hits. AID 720706, 2013;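 active = significant combined selectivity score with lowered wild-type GFP, culture density cut under 30%, mutant RFP and density less affected; inactive = any of these conditions unmet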
KLK7 zymogen act = proKLK7 zymogen activators, primary screen, biochemical, fluorescence intensity | Kallikrein-7 (Homo sapiens), P49862 | 370,000 compounds, 0.9% hits | activation, % at 7 µM | purified proKLK7, EDANS-DABCYL substrate fluorescence; 100% is mature enzyme control, 0% vehicle;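 active = activation above the mean of all tested compounds plus 3 SD, computed per campaign excluding outliers beyond control limits, cut at about 13% in these data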
Target sequence (P49862 whole entry, looked up): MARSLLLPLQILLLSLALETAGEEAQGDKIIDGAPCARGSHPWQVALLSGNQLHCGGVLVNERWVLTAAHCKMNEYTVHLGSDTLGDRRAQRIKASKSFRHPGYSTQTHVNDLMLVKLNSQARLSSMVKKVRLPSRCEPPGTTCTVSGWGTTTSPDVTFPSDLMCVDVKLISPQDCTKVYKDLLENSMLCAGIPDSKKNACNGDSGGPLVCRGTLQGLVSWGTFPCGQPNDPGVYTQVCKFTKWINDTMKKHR
FGF22 binding = binders of human FGF22 protein, primary screen, FGF22 synaptogenesis inhibitor project, biophysical, thermal shift, single point; 340,000 compounds, 1.5% hits; recombinant FGF22 thermal shift, SYPRO orange fluorescence; percent of sucrose octasulfate shift, DMSO zero; activity (Tm shift, normalised), % at 9.99 µM;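 active = mean Tm shift, scaled 0 neutral to 100 positive control, at about 1.3% or above, every replicate too, limit read from the data; inconclusive = no clear call, values can overlap the other calls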
Target sequence (Q9HCT0 whole entry, looked up): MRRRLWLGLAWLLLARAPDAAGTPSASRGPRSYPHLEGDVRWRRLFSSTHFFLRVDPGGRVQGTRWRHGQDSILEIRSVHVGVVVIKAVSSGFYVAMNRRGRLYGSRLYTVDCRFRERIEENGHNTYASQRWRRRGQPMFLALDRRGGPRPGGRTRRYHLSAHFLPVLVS
ADAM17 inh = ADAM17 inhibitors, primary screen, biochemical, QFRET. inhibition, % at 6.95 µM. Disintegrin and metalloproteinase domain-containing protein 17 (Homo sapiens), P78536. 370,000 compounds, 0.83% hits. recombinant ADAM17, EDANS/DABCYL FRET peptide cleavage;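 active = inhibition above the mean of compounds lying between control limits plus 3 SD, set per campaign, cut at about 8.5% in these data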
ADAM10 confirm = human ADAM10 inhibitors, confirmation, biochemical, QFRET, triplicate; shares compounds with ADAM10 inh; ADAM10 QFRET peptide cleavage, EDANS fluorescence; inhibition, % at 6.95 µM; 2,100 compounds, 1% hits; AID 743208, 2013;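 active = inhibition above about 20% chosen separately for each screening run, limit read from the data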
ADAM17 counter = ADAM17 inhibitors, counter-screen for ADAM10 exosite inhibitor project, biochemical, QFRET, high throughput; shares compounds with ADAM10 inh; ADAM17 QFRET peptide cleavage, EDANS fluorescence; inhibition, % at 6.95 µM; 2,100 compounds, 0.5% hits; AID 743214, 2013;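 active = mean triplicate inhibition above the solvent-only control wells' mean plus 3 SD, cut at about 12% in these data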
ADAM10 ctr = ADAM10 inhibitors, counter-screen for ADAM17 exosite inhibitor project, biochemical, FRET, human ADAM10; shares compounds with ADAM17 inh; recombinant ADAM10, EDANS/DABCYL FRET peptide cleavage, 3 h; inhibition, % at 6.95 µM; 2,900 compounds, 47% hits;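 active = mean inhibition over the triplicate runs exceeds the activity threshold set in the earlier primary screen, cut at about 20% in these data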
ADAM17 confirm = ADAM17 inhibitors, hit retest, confirmation, biochemical, QFRET peptide cleavage; shares compounds with ADAM17 inh; recombinant ADAM17, EDANS/DABCYL QFRET peptide cleavage; inhibition, % at 6.95 µM; 2,900 compounds, 65% hits;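 active = mean inhibition across replicates above the hit cutoff set in the primary screen, cut at about 8.5% in these data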
AID977621 = growth inhibition of wild-type GFP E. coli, dose response, H69 mutant RFP, cherry-pick; shares compounds with Ecoli rRNA inh; E. coli wild-type GFP strain growth, fluorescence, 24 h; activity change, negative = inhibition at 50 µM; 1,900 tested, under 10 active;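 active = Wild-type ribosome reporter drop at least double the humanized mutant ribosome reporter drop, growth loss under a set limit; inconclusive = no clear call, values can overlap the other calls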;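 note: wild-type GFP and H69 mutant RFP strains grown together 50/50 in each well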
Large screens that a line does not name were inactive (follow-up assays come after a bar, where shown). In the library only some 3.8% were active in any assay of this set; here they are far more common.

CCCOc1ccc(NC(=O)CC2C(=O)N(Cc3ccccc3)C(=S)N2Cc2cccs2)cc1 (centres undefined)	ADAM10 inh 25.7, ADAM17 inh 13.1 | ADAM10 confirm inactive | ADAM17 counter inactive | ADAM10 ctr 30.0 | ADAM17 confirm 16.4
Cc1ccc(NC(=S)NC(=O)C2CCCCC2)c(Br)c1	ADAM10 inh 33.3, ADAM17 inh 14.8 | ADAM10 confirm inactive | ADAM17 counter inactive | ADAM10 ctr inactive | ADAM17 confirm 9.3
CCOC(=O)N1CCN(C(=O)c2ccc(N(Cc3ccc(C)cc3)S(C)(=O)=O)cc2)CC1	ADAM17 inh 9.0 (no result: Ecoli rRNA inh, FGF22 binding) | ADAM10 ctr inactive | ADAM17 confirm inactive
Cc1cccc(C)c1OCC(O)CN1CCN(c2ccccn2)CC1 (centres undefined)	none (no result: FGF22 binding)
O=C(NCc1cccs1)c1cccc(S(=O)(=O)N2CCCCC2)c1	none (no result: Ecoli rRNA inh, FGF22 binding)
CCN1[C@@H]2Cn3c(ccc(C4=CCCCC4)c3=O)[C@H]1[C@@H](C(=O)NC1Cc3ccccc3C1)[C@@H]2CO	none (no result: ADAM10 inh, KLK7 zymogen act, ADAM17 inh)
COc1ccc(C(=O)OCC(=O)c2cc(OC)ccc2OC)c(OC)c1	none (no result: Ecoli rRNA inh, FGF22 binding)
CC1=C(C(=O)OCc2ccccc2)C(c2ccccc2)NC(=O)N1CCCC(=O)O (centres undefined)	none
O=C(C[C@@H]1C=C[C@@H](NC(=O)C2CCOCC2)[C@H](CO)O1)Nc1ccccc1	none (no result: ADAM10 inh, KLK7 zymogen act, FGF22 binding, ADAM17 inh)
COc1ccc(Br)cc1/C=C/C(=O)NC(=S)Nc1ccc(Cl)c(C(=O)O)c1	none
NC(=O)CC(NC(=O)c1ccc(Br)cc1)c1ccc(N2CCCCCCC2)c([N+](=O)[O-])c1 (centres undefined)	ADAM10 inh 22.6, ADAM17 inh 10.5 | ADAM10 confirm inactive | ADAM17 counter inactive | ADAM10 ctr 22.0 | ADAM17 confirm 12.2
Clc1cccc(NCc2nnc(SCc3ccc(Cl)cc3Cl)o2)c1	ADAM10 inh 30.8, ADAM17 inh 9.3 (no result: Ecoli rRNA inh, FGF22 binding) | ADAM10 confirm inactive | ADAM17 counter inactive | ADAM10 ctr inactive | ADAM17 confirm 14.3
Cc1ccc(NC(=O)NCC2CC2(Cl)Cl)cc1 (centres undefined)	none
COC(=O)[C@]12C[C@H](CC(=O)NCc3ccc(C)o3)C(=O)N(Cc3cccc4ccccc34)C1=C[C@H](C1CCCC1)O[C@@H]2C	none (no result: Ecoli rRNA inh, FGF22 binding)
CC1(C(=O)NCc2cccc(C(F)(F)F)c2)CCN1Cc1cc2ccccc2o1 (centres undefined)	none (no result: Ecoli rRNA inh)
O=C(NNC(=S)Nc1ccc(Cl)cc1Cl)c1ccncc1	ADAM10 inh 20.8 | ADAM10 confirm inactive | ADAM17 counter inactive
C[C@H]1CN([C@@H](C)CO)C(=O)c2cc(NS(=O)(=O)c3ccccc3)ccc2O[C@H]1CN(C)C(=O)Nc1ccccc1	none (no result: ADAM10 inh, KLK7 zymogen act, ADAM17 inh)
Cc1[nH]c2ccccc2c1/C=N\NC(=O)CNc1ccc2c(c1)OCO2	ADAM17 inh 13 | ADAM10 ctr inactive | ADAM17 confirm inactive
COc1cc2c(cc1OC)CN(CC(=O)NC(=O)NC(C)(C)C)CC2	none
O=C(Nc1ccccc1)Nc1cccc(-c2cn3cccnc3n2)c1	none
C=CC[C@@H](CC(=O)N(CCO)Cc1ccccc1)C(=O)N[C@@H](COC(=O)[C@@H](CC=C)CC(=O)OC(C)(C)C)Cc1c[nH]c2ccccc12	ADAM10 inh 45.3, ADAM17 inh 21.9 (no result: Ecoli rRNA inh, FGF22 binding) | ADAM10 confirm inactive | ADAM17 counter inactive | ADAM10 ctr 40.6 | ADAM17 confirm 21.0
CC(C)c1ccc(Nc2nc(NCc3ccco3)nc(N3CCOCC3)n2)cc1	ADAM10 inh 30.6, ADAM17 inh 11.9 (no result: Ecoli rRNA inh, FGF22 binding) | ADAM10 confirm inactive | ADAM17 counter inactive | ADAM10 ctr 22.6 | ADAM17 confirm 12.9
C=CC[C@H](CC(=O)N(CCO)Cc1ccccc1)C(=O)N[C@@H](COC(=O)[C@H](CC=C)CC(=O)OC(C)(C)C)Cc1c[nH]c2ccccc12	none
O=C1N[C@@H](Cc2c[nH]c3ccccc23)COC(=O)[C@@H](Cc2ccc(F)cc2)C/C=C\C[C@H]1CC(=O)N(CCO)Cc1ccccc1	ADAM10 inh 24.1, ADAM17 inh 9.7 | ADAM10 confirm inactive | ADAM17 counter inactive | ADAM10 ctr 30.3 | ADAM17 confirm 15.3
CO[C@H]1CN(C)C(=O)c2ccc(NC(C)=O)cc2OC[C@H](C)N(C(=O)C2CC2)C[C@@H]1C	none (no result: ADAM10 inh, KLK7 zymogen act, FGF22 binding, ADAM17 inh)
NC(=O)C1CCN(c2nc3c(S(=O)(=O)c4ccccc4)nnn3c3ccccc23)CC1	ADAM17 inh 12.8 | ADAM10 ctr inactive | ADAM17 confirm inactive
COC(=O)c1cc(NS(=O)(=O)c2ccc(N3CCC(C)CC3)c([N+](=O)[O-])c2)cc(C(=O)OC)c1	ADAM10 inh 28.1, ADAM17 inh 13.0 | ADAM10 confirm inactive | ADAM17 counter inactive | ADAM10 ctr 25.7 | ADAM17 confirm 16.7
Cc1ccc2[nH]c(=O)c(CN(CCCO)S(=O)(=O)c3c(C)ccc4nsnc34)cc2c1	none
CC(/C=C1\SC(=O)N(CC(=O)Nc2cccc(O)c2)C1=O)=C\c1ccccc1	ADAM10 inh 28.6, ADAM17 inh 13.0 (no result: Ecoli rRNA inh, FGF22 binding) | ADAM10 confirm inactive | ADAM17 counter inactive | ADAM10 ctr 23.5 | ADAM17 confirm 14.6
C[C@@H]1CN([C@@H](C)CO)S(=O)(=O)c2ccc(C3=CCCC3)cc2O[C@H]1CN(C)C	none (no result: ADAM10 inh, KLK7 zymogen act, ADAM17 inh)
CC(C)(C)c1ccc2c(c1)OC(C(=O)N/N=C\c1ccccn1)CO2 (centres undefined)	ADAM10 inh 20.5, ADAM17 inh 11.8 (no result: Ecoli rRNA inh, FGF22 binding) | ADAM10 confirm inactive | ADAM17 counter inactive | ADAM10 ctr inactive | ADAM17 confirm inactive
FC(F)(F)c1cc(CCN2CCNC[C@@H]2CC2CCCCC2)cc(C(F)(F)F)c1	none
CC=Cc1ccc2n(c1=O)C[C@@H]1[C@@H](CO)[C@H](C(=O)NCC3CC3)[C@H]2N1S(=O)(=O)c1cn(C)cn1 (mixture of isomers)	none (no result: ADAM10 inh, KLK7 zymogen act, ADAM17 inh)
Cc1ccc(S(=O)(=O)N(CCC(=O)NCc2ccccc2F)c2ccccc2)cc1	none (no result: Ecoli rRNA inh)
CC(=O)c1cccc(NC(=O)C(OC(=O)c2ccccc2NS(=O)(=O)c2cccs2)c2ccccc2)c1 (centres undefined)	ADAM10 inh 21.4, ADAM17 inh 10.1 (no result: Ecoli rRNA inh, FGF22 binding) | ADAM10 confirm inactive | ADAM17 counter inactive | ADAM10 ctr inactive | ADAM17 confirm 17.9
